The text below walks through data of PubChem BioAssay (NCATS).

The nature of test [1]: Stat Signaling Pathway (AID 446).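 Also: ME-180 cervical cancer cells given 40 pM IL-6 alongside compound; SIE-controlled beta-lactamase reporter measured as 460/530 nm FRET emission ratio; % is scaled to controls: 0 for no effect and ±100 for the full control effect.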 The conditions noted are these: ME-180 (cervical carcinoma) SIE beta-lactamase reporter, IL-6 stimulated, 5 h. Put shortly: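 Emission at 460 and 530 nm (excitation 405 nm) reports SIE-controlled beta-lactamase in ME-180 cells. Cells received compound with 40 pM IL-6 for 5 hrs at 37 C; data scaled between 300 pM IL-6 and 125 nM JAK-inhibitor controls.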
For test [2], the target named is Mitogen-activated protein kinase 10 (Mus musculus) (UniProt Q61831). Kind of test: JNK3 AlphaScreen Assay (AID 530).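 Also: kinase came from lysate of stimulated human HepG2 cells.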 Also: potency is read from the fitted curve at half-maximal effect.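 As to activity change, negative = inhibition: signal reports phosphorylation of biotinylated GST-cJun 1-79 at Ser73 with 10 µM ATP; % is scaled to controls: 0 for no effect and ±100 for the full control effect.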 The conditions noted are these: JNK3 lysate, c-Jun phosphorylation; series mostly up to 57.1 µM. Put shortly:
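Phosphorylation of biotinylated GST-cJun(1-79) at Ser73 is measured by AlphaScreen proximity luminescence. Enzyme is JNK3 in HepG2 lysates activated with interleukin-1beta and tumor necrosis factor alpha; ATP is 10 uM final.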

A short description of test [3]: Cell Viability - N2a (AID 540; active = well fitted curve in the direction sought with a large enough effect; an effect the other way counts as inactive or inconclusive; also: nearly all actives have a fitted effect of over 45% in size; also: potency is read from the fitted curve at half-maximal effect;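 as to activity change, negative = cytotoxicity: plate controls were DMSO alone for no effect and tamoxifen control for full effect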). As to conditions: N2a mouse neuroblastoma cell viability; activity change, negative = cytotoxicity: at 92.2 µM (top of the series). The gist of the method:
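CellTiter-Glo ATP luminescence, read 20 min after reagent at room temperature, reported viability following 40 h compound treatment at 37 °C. N2a mouse neuroblastoma cells seeded 1500/well; Hill equation gave AC50.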

A short description of test [4]: Cell Viability - NIH 3T3 (AID 541; active = well fitted curve in the direction sought with a large enough effect; an effect the other way counts as inactive or inconclusive; also: nearly all actives have a fitted effect of over 25% in size; also: potency is read from the fitted curve at half-maximal effect;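 as to activity change, negative = cytotoxicity: plate controls were DMSO alone for no effect and tamoxifen positive control for full effect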). As to conditions: NIH 3T3 cell viability, qHTS; activity change, negative = cytotoxicity: at 92.2 µM (top of the series). Put shortly:
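Intracellular ATP (CellTiter-Glo luminescence, 20 min at room temperature) measured after 40 hr compound exposure at 37 °C of 1000 NIH 3T3 mouse fibroblasts/well in complete medium; AC50 derived by Hill-equation modelling of qHTS concentration-response curves.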
For orientation: In qHTS, concentration-response curves come from the screen itself.

Test [5] in a line: Cell Viability - HUV-EC-C (AID 542; active = well fitted curve in the direction sought with a large enough effect; an effect the other way counts as inactive or inconclusive; also: nearly all actives have a fitted effect of over 35% in size; also: potency is read from the fitted curve at half-maximal effect; as to activity change, negative = cytotoxicity: % is scaled to controls: 0 for no effect and ±100 for the full control effect). As to conditions: HUV-EC-C endothelial cell viability, qHTS; series mostly up to 92.2 µM. The gist of the method: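 CellTiter-Glo luminescence measured ATP loss in HUV-EC-C cells (1000/well) after 40 hr compound exposure at 37 °C, in complete culture medium. Concentration-response data were Hill-fitted to give AC50.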
Test [6] can be described thus: Cell Viability - H-4-II-E (AID 543; active = well fitted curve in the direction sought with a large enough effect; an effect the other way counts as inactive or inconclusive; also: nearly all actives have a fitted effect of over 35% in size; also: potency is read from the fitted curve at half-maximal effect). As to conditions: H-4-II-E rat hepatoma viability; series mostly up to 92.2 µM. Put shortly:
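CellTiter-Glo luminescence (intracellular ATP) measured after 40 h compound exposure at 37 °C in H-4-II-E rat hepatoma cells seeded at 1500/well. Values are AC50s fitted with the standard Hill equation.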

The nature of test [7]: Cell Viability - SH-SY5Y (AID 544; active = well fitted curve in the direction sought with a large enough effect; an effect the other way counts as inactive or inconclusive; also: nearly all actives have a fitted effect of over 55% in size; also: potency is read from the fitted curve at half-maximal effect;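 as to viability change, negative = cytotoxic: 0% = DMSO alone and -100% = 100 µM tamoxifen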). As to conditions: SH-SY5Y neuroblastoma cell viability; viability change, negative = cytotoxic: at 92.2 µM (top of the series). Put shortly: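 Cytotoxicity measured via ATP-dependent luciferase luminescence (CellTiter-Glo) following 40 h, 37 °C exposure of 1500 SH-SY5Y cells per well. Concentration-response data were fitted with the standard Hill equation to give AC50.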

Test [8] in a line: Cell Viability - Renal Proximal Tubule (AID 545; active = well fitted curve in the direction sought with a large enough effect; an effect the other way counts as inactive or inconclusive;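 also: 0% = DMSO only and -100% = 100 µM tamoxifen; nearly all actives have a fitted effect of over 40% in size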). The conditions noted are these: renal proximal tubule cells viability, primary cells of rat origin; activity change, negative = cytotoxicity: at 91.7 µM (top of the series). Put shortly: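 Rat renal proximal tubule primary cells, 1000/well, exposed to compounds for 40 hr at 37 °C in complete medium; cellular ATP read by CellTiter-Glo luminescence. AC50 from concentration-response fitted with standard Hill equation.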

Test [9] deals with Glucocorticoid receptor (Homo sapiens) (UniProt P04150). Kind of test: GR-GFP Redistribution (AID 450;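 active = compounds whose dose series gives a full or clear partial fitted curve of increased nuclear translocation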; also: potency is read from the fitted curve at half-maximal effect). As to conditions: U2OS GR-GFP nuclear translocation, laser cytometry, 2 h.
For test [10] the target is unchanged. Kind of test: GR-EFC Redistribution (AID 451; calls by dose curve; also: potency is read from the fitted curve at half-maximal effect). The conditions noted are these: CHO-K1 GR-EFC translocation, beta-gal luminescence, 2 h. The gist of the method: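 CHO-K1 cells stably expressing nuclear-localized β-gal enzyme acceptor and GR fused C-terminally to the enzyme donor fragment; ligand-driven nuclear translocation restores β-gal by complementation. Compounds titrated up to 46 uM final, 2 h at 37 °C; luminescence read.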

Molecules are shown by their SMILES. Several values for one entry are separate records, joined by “and”; a condition that tells them apart may be missing. Equal values may be shown once. Records with an inconclusive call do not appear. Some structures have more than one record in an assay (separate samples or runs), and their calls can disagree. Activity calls are given as the source filed them. Unless noted, calls follow the shape of the dose curve; as a rule, active = well fitted curve in either direction with a large enough effect (not every such curve was filed as active); inconclusive = small, poorly fitted or top-dose-only effect, or another doubt; inactive = flat fitted curve, though single readings scatter.

Glucocorticoid receptor (Homo sapiens), sequence (P04150 whole entry, looked up, the tested form may be a part): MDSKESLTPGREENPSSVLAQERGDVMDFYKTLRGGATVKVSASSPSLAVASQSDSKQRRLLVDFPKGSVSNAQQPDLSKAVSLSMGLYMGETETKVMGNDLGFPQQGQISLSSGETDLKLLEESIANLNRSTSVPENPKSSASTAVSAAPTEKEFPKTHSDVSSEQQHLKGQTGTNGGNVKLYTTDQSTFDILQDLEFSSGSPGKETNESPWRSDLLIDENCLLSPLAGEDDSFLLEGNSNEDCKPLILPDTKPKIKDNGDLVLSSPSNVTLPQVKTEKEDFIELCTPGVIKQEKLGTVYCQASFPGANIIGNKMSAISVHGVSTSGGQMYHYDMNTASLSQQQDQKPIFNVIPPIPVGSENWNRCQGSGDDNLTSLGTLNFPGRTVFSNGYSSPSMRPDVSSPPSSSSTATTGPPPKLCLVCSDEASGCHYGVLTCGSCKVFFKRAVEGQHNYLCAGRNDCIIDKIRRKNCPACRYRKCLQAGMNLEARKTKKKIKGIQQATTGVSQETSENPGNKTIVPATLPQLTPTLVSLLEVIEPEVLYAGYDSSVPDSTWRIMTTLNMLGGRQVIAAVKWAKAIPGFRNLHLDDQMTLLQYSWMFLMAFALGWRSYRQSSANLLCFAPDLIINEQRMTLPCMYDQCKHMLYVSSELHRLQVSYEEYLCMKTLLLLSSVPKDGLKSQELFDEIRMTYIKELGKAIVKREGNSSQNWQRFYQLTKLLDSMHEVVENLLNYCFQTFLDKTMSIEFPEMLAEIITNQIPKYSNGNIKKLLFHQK

`CC1(C)S[C@@H]2[C@H](NC(=O)[C@H](N)c3ccccc3)C(=O)N2[C@H]1C(=O)O`: the activity, negative = inhibition in test [1] (at 17.2 µM (top of the series)) was 1.21% (inactive). Besides, the Potency result in test [2], in test [3], in test [4], in [5], in [6] and in test [7] was “inactive” throughout. In test [8], the activity change, negative = cytotoxicity is -5.39% (inactive).

Take `CCCn1c(=O)c2[nH]c(-c3ccc(OCC(=O)NCCN)cc3)nc2n(CCC)c1=O`: the activity, negative = inhibition in test [1] (at 38 µM (top of the series)) is -14% (inactive). The Potency in test [9] and in test [10] was > 46 µM (inactive) in each case. Also, the Potency entry in test [2] was “inactive”.

With `N[C@@H](CC(=O)O)C(=O)O`, the Potency in test [9] and in test [10] was > 46 µM (inactive) in each case.

Regarding `Cc1c(Nc2ncccc2C(=O)O)cccc1C(F)(F)F`, the activity, negative = inhibition in [1] (at 17.2 µM (top of the series)) is -19.6% (inactive). Also, the Potency result in test [2] was “inactive”.

Consider `C=C[C@H]1CN2CC[C@@H]1C[C@@H]2[C@@H](O)c1ccnc2ccc(OC)cc12`, for which, in test [1] (at 38 µM (top of the series)), the activity, negative = inhibition was -15% (inactive) and 18.5% (inactive). The Potency result in test [2] is “inactive”.

On to `c1cnc2c(c1)ccc1cccnc12`, for which the activity, negative = inhibition in test [1] (at 38 µM (top of the series)) is -9.47% (inactive). The Potency in test [9] is > 46 µM (inactive); in test [10] it was > 46 µM (inactive) and > 9.22 µM (inactive); in test [3] it was 3.98 µM (active); in [4], 2.51 µM (active); in test [5], 12.6 µM (active); in test [6] it was 2.51 µM (active). Besides, in test [7], the Potency was 5.01 µM (active). In [2], the Potency result is “inactive”. In addition, the activity change, negative = cytotoxicity in test [8] was -87.9% (active).

Regarding `Cc1ccc(C(=O)c2ccc(CC(=O)O)n2C)cc1`, the activity, negative = inhibition in test [1] (at 17.2 µM (top of the series)) was -8.7% (inactive). For the same molecule, in [2], the Potency result is “inactive”.

Consider `Nc1cc(-c2ccncc2)c[nH]c1=O`, for which, in test [1] (at 17.2 µM (top of the series)), the activity, negative = inhibition was -17.5% (inactive). Besides, the Potency in test [9] and in test [10] was > 20.6 µM (inactive) in each case. Also, the Potency result in test [2] was “inactive”.

Take `O=C1C(SCCO)=C(SCCO)C(=O)c2ccccc21`: the activity, negative = inhibition in [1] (at 38 µM (top of the series)) was 134% (active). Also, the Potency in test [9] and in test [10] was > 46 µM (inactive) in each case. Moreover, the Potency result in test [2] was “inactive”.

As for `c1ccc(-c2ccccn2)nc1`, in test [1] (at 38 µM (top of the series)), the activity, negative = inhibition is 6.11% (inactive). The Potency in test [9] and in test [10] was > 46 µM (inactive) throughout. Besides, in [2], the Potency entry is “inactive”.

For `Cc1ccc(O)c(N=Nc2ccccc2)n1`, the activity, negative = inhibition in test [1] (at 38 µM (top of the series)) is -4.23% (inactive). Further, the Potency in test [9] and in [10] was > 46 µM (inactive) each time. The Potency result in test [2] is “inactive”.

Take `Oc1cc2c(cc1O)CN(C(=S)NCCc1ccc(Cl)cc1)CCC2`: the activity, negative = inhibition in test [1] (at 38 µM (top of the series)) is 6.62% (inactive). Besides, the Potency is > 46 µM (inactive) in test [9]; > 46 µM (inactive) in test [10]; “inactive and 10 µM (active)” in test [2].

As for `COc1cc(/C=C/C(=O)CC(=O)/C=C/c2ccc(O)c(OC)c2)ccc1O`, the activity, negative = inhibition in test [1] (at 17.2 µM (top of the series)) was -22.7% (inactive). In addition, the Potency was > 20.6 µM (inactive) in [9], 31.6 µM (active) in test [6] and 31.6 µM (active) in test [7]. In addition, in [2], the Potency result was “inactive”.

In the case of `CCCSc1ccc2nc(NC(=O)OC)[nH]c2c1`, the activity, negative = inhibition in [1] (at 17.2 µM (top of the series)) is -7.64% (inactive) and -2.74% (inactive). Moreover, the Potency in [9] and in [10] was > 20.6 µM (inactive) throughout. In addition, the Potency result in [2] was “inactive”.

In the case of `CN(C)C(N)=NCCC[C@H](N)C(=O)O`, the activity, negative = inhibition in test [1] (at 38 µM (top of the series)) was -11.7% (inactive). Moreover, the Potency in [9] and in test [10] was > 46 µM (inactive) in each case. The Potency result in test [2] is “inactive”.

As to `Cc1cc(NC(=O)Nc2ccc3c(ccn3C)c2)sn1`, the Potency in test [9] and in [10] was > 46 µM (inactive) in each case.

Consider `O=C(O)c1ccccc1Nc1cccc(C(F)(F)F)c1`, for which the activity, negative = inhibition in [1] (at 17.2 µM (top of the series)) was -14.4% (inactive) and -17.3% (inactive). The Potency in [9] and in [10] was > 20.6 µM (inactive) in each case. Besides, the Potency result in test [2] is “inactive”.

As to `Clc1ccccc1-c1nc(-c2ccncc2)no1`, in [1] (at 7.69 µM (top of the series)), the activity, negative = inhibition was -6.11% (inactive). Also, the Potency in test [9] was > 46 µM (inactive); in test [10] it was > 9.22 µM (inactive). The activity change, negative = inhibition in [2] was 3.99% [at 11.4 µM] (inactive).

For `N#C/C(=C\c1ccc(O)c(O)c1)C(=O)NCc1ccccc1`, the activity, negative = inhibition in test [1] (at 38 µM (top of the series)) was -18.4% (inactive). For the same molecule, the Potency in test [9] and in [10] was > 46 µM (inactive) throughout. The Potency result in test [2] is “inactive”.

Regarding `COC(=O)c1c(C)[nH]c(C)c1C(=O)c1ccccc1Cc1ccccc1`, the activity, negative = inhibition in [1] (at 38 µM (top of the series)) was -23% (inactive). The Potency in test [9] and in test [10] was > 46 µM (inactive) in each case. In test [2], the Potency result was “inactive”.

For the molecule `C[N+](C)(CCCCCC[N+](C)(C)CCCN1C(=O)c2cccc3cccc(c23)C1=O)CCCN1C(=O)c2cccc3cccc(c23)C1=O`, the activity, negative = inhibition in test [1] (at 38 µM (top of the series)) is 0.109% (inactive). Besides, the Potency in test [9] and in test [10] was > 46 µM (inactive) throughout. In addition, in test [2], the Potency result was “inactive”.

With `NCCCCC(=O)O`, in [1] (at 38 µM (top of the series)), the activity, negative = inhibition was 0.307% (inactive). Besides, the Potency in test [9] and in test [10] was > 46 µM (inactive) throughout. Moreover, the Potency result in [2] is “inactive”.

With `NO`, the activity, negative = inhibition in test [1] (at 38 µM (top of the series)) is 11.6% (inactive). In addition, the Potency entry in [2] is “inactive”.

As to `NCCNC(=O)c1ncsc1-c1cccc(F)c1`, in [1] (at 38 µM (top of the series)), the activity, negative = inhibition is 3.48% (inactive). The Potency in test [9] and in test [10] was > 46 µM (inactive) throughout. In addition, in test [2], the Potency entry is “inactive”.

`CC(C)(C=O)Cc1cc(C(C)(C)C)c(O)c(C(C)(C)C)c1`: in [1] (at 38 µM (top of the series)), the activity, negative = inhibition is -12.1% (inactive). In addition, the Potency in [9] and in [10] was > 46 µM (inactive) throughout. The Potency entry in [2] is “inactive”.

`O=c1[nH]c2cc(C(F)(F)F)ccc2n1-c1cc(C(F)(F)F)ccc1O`: the Potency in [9] and in [10] was > 46 µM (inactive) in each case.
